Screening results as filed in PubChem.
Most compounds without a hit are left out; they make up all but 3% or so of the library.
SENP6 inh = inhibitors of human SENP6 protease | 1.8% of 330,000 active | inhibition, % at 10 µM | Recombinant SENP6 catalytic domain, aminoluciferin luminescence | AID 2599 | Q9GZR1;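 active means inhibition above about 50% at the single tested dose, limit read from the data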;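 further: plate controls were DMSO wells with enzyme for no effect and DMSO wells lacking enzyme for full effect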
Target sequence (Q9GZR1 628-1112 limits assumed): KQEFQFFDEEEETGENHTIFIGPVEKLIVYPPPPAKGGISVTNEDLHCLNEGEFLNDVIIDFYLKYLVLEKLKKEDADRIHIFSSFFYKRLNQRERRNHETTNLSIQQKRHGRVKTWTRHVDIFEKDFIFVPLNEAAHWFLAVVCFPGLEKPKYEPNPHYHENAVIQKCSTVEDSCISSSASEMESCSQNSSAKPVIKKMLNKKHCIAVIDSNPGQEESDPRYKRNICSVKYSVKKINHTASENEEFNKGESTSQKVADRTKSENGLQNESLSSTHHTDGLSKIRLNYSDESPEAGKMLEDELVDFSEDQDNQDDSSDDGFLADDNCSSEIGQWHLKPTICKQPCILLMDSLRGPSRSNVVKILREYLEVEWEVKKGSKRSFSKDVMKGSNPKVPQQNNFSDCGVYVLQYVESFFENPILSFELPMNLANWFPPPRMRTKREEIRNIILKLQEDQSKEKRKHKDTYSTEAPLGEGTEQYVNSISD
C8 TRAIL sens = sensitizes caspase-8 expressing cells to TRAIL; NB7+C8 cells + TRAIL, ATPlite viability luminescence; inhibition (viability loss, TRAIL sensitization), % at 10 µM; 1% of 360,000 active;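 active means compounds causing at least 50% loss of cell viability in the single-dose screen, relative to plate controls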
SENP7 block = inhibitors of human SENP7 protease; Q9BQF6; recombinant SENP7, Z-RLRGG-aminoluciferin luminescence, 40 min; inhibition, % at 5 µM; 1.5% of 330,000 active; AID 434973;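 active means inhibition above about 50% at the single test dose, limit read from the data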;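 further: plate controls were DMSO with enzyme for no effect and no enzyme buffer wells for full effect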
SENP8 block-1 = inhibitors of human SENP8 protease. recombinant SENP8, Nedd8 substrate fluorescence. inhibition, % at 20 µM. 0.64% of 360,000 active; in the data active means inhibition mostly above about 40%, no sharp cut-off; inactive means mostly below about 27%
PPC-1+TRAIL kill = PPC-1 cancer cell killing with TRAIL present. PPC-1 cells + TRAIL, ATPLite viability luminescence. cell killing (% activity), % at 4 µM or 5 µM. 0.41% of 220,000 active. AID 1443;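 active means cell killing above 50% in the first pass at 4 µM, then a duplicate retest at 5 µM averaging 50% or more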;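 further: plate controls were cells with TRAIL plus DMSO for no effect and medium-only wells lacking cells for full effect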
SENP8 block-2 = inhibitors of human SENP8 protease; Q96LD8; purified SENP8, Z-RLRGG-aminoluciferin cleavage, luminescence; inhibition, % at 10 µM; 1.2% of 330,000 active; AID 2540; in the data active means inhibition above about 50%
SENP8 confirm = confirmation of human SENP8 protease inhibitors; shares compounds with SENP7 block; 40% of 6,200 active; Recombinant SENP8, Z-RLRGG-aminoluciferin luminescence, 60 min; inhibition, % at 12.5 µM;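 active means mean inhibition across replicates above about 50%, limit read from the data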
SENP6 conf = confirmation of human SENP6 protease inhibitors; shares compounds with SENP7 block; inhibition, % at 12.5 µM; recombinant SENP6, Z-RLRGG-aminoluciferin luminescence; 58% of 6,200 active; AID 488915
SENP7 confirm = confirmation of human SENP7 protease inhibitors; shares compounds with SENP7 block; recombinant SENP7, Z-RLRGG-aminoluciferin luminescence, 40 min; inhibition, % at 12.5 µM; 69% of 6,200 active; AID 488917
Casp3 select = selectivity test for SENP inhibitors: human caspase-3 inhibition; shares compounds with SENP7 block; purified caspase-3, Z-DEVD-aminoluciferin luminescence, 60 min; inhibition, % at 12.5 µM; 60% of 6,200 active; AID 488918;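 active means mean inhibition above about 50%, limit read from the data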;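 further: plate controls were enzyme with DMSO for no effect and wells without caspase-3 for full effect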
SENP luc ctr = luminescence interference (SENP counter-screen); 39% of 6,200 active; Pre-incubated SENP8/Z-RLRGG-aminoluciferin, luciferase luminescence interference; shares compounds with SENP7 block; inhibition, % at 12.5 µM;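 active means mean inhibition above about 50% when retested at one dose, limit read from the data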;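 further: plate controls were DMSO wells with completed reaction for no effect and substrate without enzyme for full effect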
Active calls of the source: *.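 How the source made its calls, unless noted: active means mean inhibition above about 50% in the one-dose retest (limit read from the data); inactive means the rest.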

How did O=C(O)c1cc(N/N=C/c2ccc(OCc3ccccc3)cc2)ccc1Cl do in these assays?
SENP6 inh: 56*; C8 TRAIL sens: -20; SENP7 block: 30; SENP8 block-1: -8; PPC-1+TRAIL kill: 22; SENP8 block-2: 72*; SENP8 confirm: 60*; SENP6 conf: 54*; SENP7 confirm: 74*; Casp3 select: 15; SENP luc ctr: 69*

How did COc1ccc(C(=O)Nc2ccccc2C(N)=O)cc1 do in these assays?
SENP6 inh: 65*; C8 TRAIL sens: 52*; SENP7 block: 37; SENP8 block-1: -23; PPC-1+TRAIL kill: 32; SENP8 block-2: 5; SENP8 confirm: 22; SENP6 conf: 19; SENP7 confirm: 68*; Casp3 select: 65*; SENP luc ctr: 53*

Results for COc1cc(Br)c(/C=C/c2ccc3cccc(O)c3n2)cc1OC ?
SENP6 inh: 11; C8 TRAIL sens: 17; SENP7 block: 5; SENP8 block-1: -39; SENP8 block-2: -9

What do the screens show for `Cn1c2ccccc2c(=O)c2cc(C#Cc3ccccn3)ccc21`?
SENP6 inh: 88*; C8 TRAIL sens: 24; SENP7 block: 82*; SENP8 block-1: -465; SENP8 block-2: 83*; SENP8 confirm: 19; SENP6 conf: 31; SENP7 confirm: 20; Casp3 select: 50; SENP luc ctr: 8

What do the screens show for `Fc1cccc2sc(N3CCCCC3)nc12`?
SENP6 inh: 59*; C8 TRAIL sens: 9; SENP7 block: 39; SENP8 block-1: 1; PPC-1+TRAIL kill: 11; SENP8 block-2: 25; SENP8 confirm: -19; SENP6 conf: 16; SENP7 confirm: 71*; Casp3 select: 45; SENP luc ctr: 5

Results for Oc1ccc(-c2cn3cc(C(F)(F)F)ccc3n2)cc1 ?
SENP6 inh: 55*; C8 TRAIL sens: 89*; SENP7 block: 23; SENP8 block-1: -326; PPC-1+TRAIL kill: 85*; SENP8 block-2: 26; SENP8 confirm: 58*; SENP6 conf: 52*; SENP7 confirm: 83*; Casp3 select: 60*; SENP luc ctr: 65*

How did O=C(Nc1ccc(F)cc1)/C(Cl)=C/c1ccccc1 do in these assays?
SENP6 inh: 3; C8 TRAIL sens: 9; SENP7 block: 88*; SENP8 block-1: 11; PPC-1+TRAIL kill: 20; SENP8 block-2: 79*; SENP8 confirm: -11; SENP6 conf: 79*; SENP7 confirm: 96*; Casp3 select: 72*; SENP luc ctr: 14

Results for CCC(CC)c1nnc(NC(=O)c2cccc(S(=O)(=O)N3CCc4ccccc43)c2)s1 ?
SENP6 inh: 1; C8 TRAIL sens: 0; SENP7 block: -1; SENP8 block-1: -10; PPC-1+TRAIL kill: 19; SENP8 block-2: 7

What do the screens show for `Cc1ccc(NC(=O)CSCC(=O)N(C)Cc2c(F)cccc2Cl)cc1`?
C8 TRAIL sens: -7; SENP8 block-1: 6

How did CC(C)CNC(=O)C1(C)CCN1C(=O)c1ccc(C(C)(C)C)cc1 (stereo not drawn) do in these assays?
C8 TRAIL sens: -18; SENP8 block-1: -4

What do the screens show for `CC(=O)Oc1c(C)cc(Cl)cc1C(=O)Nc1ccc([N+](=O)[O-])cc1Cl`?
SENP6 inh: 84*; C8 TRAIL sens: 31; SENP7 block: 98*; SENP8 block-1: 18; PPC-1+TRAIL kill: 39; SENP8 block-2: 24; SENP8 confirm: 9; SENP6 conf: 8; SENP7 confirm: 10; Casp3 select: 24; SENP luc ctr: 14

Results for COc1ccc(S(=O)(=O)N2CCOCC2)cc1NC(=O)CN1C(=O)NC2(CCCCC2C)C1=O (stereo not drawn) ?
SENP6 inh: -4; C8 TRAIL sens: -2; SENP7 block: -2; SENP8 block-1: 19; SENP8 block-2: 4

How did CC(C)Cc1cc(C(=O)Nc2ccc(Br)cc2)no1 do in these assays?
SENP6 inh: 3; C8 TRAIL sens: 6; SENP7 block: -4; SENP8 block-1: 26; PPC-1+TRAIL kill: 14; SENP8 block-2: -8

What do the screens show for `CCN(CC)S(=O)(=O)c1ccc(-c2cn3cc(Cl)ccc3n2)cc1`?
SENP6 inh: -4; C8 TRAIL sens: 21; SENP7 block: 3; SENP8 block-1: -306; SENP8 block-2: -11

Results for Nc1[nH]c(C(=O)c2ccccc2)c(-c2ccc(Cl)cc2Cl)c1C(=O)NCCc1c[nH]c2ccccc12 ?
C8 TRAIL sens: -8; SENP8 block-1: 14

How did Nc1c(C(=O)CSc2nc3ccccc3o2)c(=O)[nH]c(=O)n1C1CC1 do in these assays?
SENP6 inh: -14; C8 TRAIL sens: 25; SENP7 block: 8; SENP8 block-1: 2; SENP8 block-2: -6

What do the screens show for `COc1cccc(-n2ccn(CC(=O)NCCc3ccccc3)c(=O)c2=O)c1`?
SENP6 inh: -11; C8 TRAIL sens: 0; SENP7 block: -8; SENP8 block-1: -237; SENP8 block-2: -12

What do the screens show for `CCc1ccc(NC(=O)c2cnn(-c3ccccc3)c2C2CCNCC2)cc1`?
SENP6 inh: -5; C8 TRAIL sens: 0; SENP7 block: 2; SENP8 block-1: 13; PPC-1+TRAIL kill: 22; SENP8 block-2: -4

What do the screens show for `COC(=O)COc1ccc2cc(-c3ccccc3)c(=O)oc2c1`?
SENP6 inh: 55*; C8 TRAIL sens: 4; SENP7 block: 50; SENP8 block-1: -400; SENP8 block-2: 34; SENP8 confirm: 16; SENP6 conf: 44; SENP7 confirm: 7; Casp3 select: 23; SENP luc ctr: 2

How did O=C1NC(=O)/C(=C/c2ccc(-c3cccc([N+](=O)[O-])c3)o2)S1 do in these assays?
SENP6 inh: 86*; C8 TRAIL sens: -15; SENP7 block: 55*; SENP8 block-1: 27; SENP8 block-2: 66*; SENP8 confirm: 78*; SENP6 conf: 60*; SENP7 confirm: 43; Casp3 select: 21; SENP luc ctr: 15

Results for CCOC(=O)c1c(C)[nH]c(N=Nc2ccc(C)cc2)c1C ?
SENP6 inh: 53*; C8 TRAIL sens: 12; SENP7 block: -9; SENP8 block-1: 18; PPC-1+TRAIL kill: 6; SENP8 block-2: 21; SENP8 confirm: 7; SENP6 conf: 37; SENP7 confirm: 5; Casp3 select: 18; SENP luc ctr: 5
